GDH-TPI inh – inhibits GDH-TPI coupling enzymes, artifact for Mtb FBA screen; 360,000 compounds, 1.2% hits; inhibition, % at 4.8 µM; GDH-TPI coupled enzyme counterscreen, NADH absorbance; in the data active means inhibition above about 30%;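 further: 0% = DMSO wells and 100% = wells lacking the enzyme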
Mtb UGM inh – inhibitors of M. tuberculosis UDP-galactopyranose mutase | P9WIQ1 | purified UGM, fluorescence polarization probe displacement | inhibition, % at 10 µM | 320,000 compounds, 0.06% hits | AID 504406; in the data active means inhibition above about 10%, passing the limit was not always enough; inconclusive means no clear call, values can overlap the other calls
Target sequence (P9WIQ1 whole entry, looked up): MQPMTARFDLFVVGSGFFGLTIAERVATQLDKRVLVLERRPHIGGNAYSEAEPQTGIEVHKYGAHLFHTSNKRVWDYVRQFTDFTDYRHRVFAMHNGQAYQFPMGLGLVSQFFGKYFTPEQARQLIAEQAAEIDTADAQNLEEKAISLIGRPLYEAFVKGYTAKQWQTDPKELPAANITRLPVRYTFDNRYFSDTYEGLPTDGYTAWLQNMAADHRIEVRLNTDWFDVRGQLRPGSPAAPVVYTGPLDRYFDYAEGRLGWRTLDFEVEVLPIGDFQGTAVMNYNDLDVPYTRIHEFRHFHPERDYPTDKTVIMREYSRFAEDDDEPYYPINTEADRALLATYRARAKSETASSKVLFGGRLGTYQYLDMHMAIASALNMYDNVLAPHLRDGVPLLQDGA
Rv3671c protease – inhibits the M. tuberculosis serine protease Rv3671c | 320,000 compounds, 0.048% hits | inhibition, % at 5.96 µM | P9WHR9; in the data active means inhibition above about 38%;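 further: extracellular domain of Rv3671c used as enzyme; 0% = enzyme with DMSO and 100% = no enzyme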
RecA splice inh – blocks M. tuberculosis RecA intein splicing | inhibition, % (concentration not given with the values) | 290,000 compounds, 0.75% hits | cell-free RecA intein splicing, fluorescence; in the data active means inhibition above about 30%; inconclusive means no clear call, values can overlap the other calls;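 further: 0% = vehicle wells and 100% = reference inhibitor control wells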
FBA Mtb inh – Mtb fructose-bisphosphate aldolase inhibition. purified M. tuberculosis FBA, fluorescence read-out. inhibition, % at 1 µM. 360,000 compounds, 2.3% hits. AID 588726; in the data active means inhibition above about 27%;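 further: 0% = vehicle and 100% = reference inhibitor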
Mtb bLac sens – beta-lactam sensitization of Mtb H37Rv | M. tuberculosis H37Rv growth with meropenem, percent inhibition | inhibition, % at 25 µM | 330,000 compounds, 0.27% hits | AID 434955; call rule not given here;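 further: growth measured after seven days incubation then overnight dye step; 0% = bacteria only wells and 100% = bacteria with antibiotic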
* marks the source's active call; other numbers are inactive results; u = inconclusive; x = not tested or not shown; + = active, no number. An excerpt weighted towards active compounds, which were near 4% of everything screened.

SMILES | GDH-TPI inh | Mtb UGM inh | Rv3671c protease | RecA splice inh | FBA Mtb inh | Mtb bLac sens
O=C(CCCn1c(SCc2cc(=O)n3ccccc3n2)nc2ccccc2c1=O)NCC1CCCO1 (stereo unspecified) | 33* | -2 | -5 | 0 | 6 | 1
Cc1c(C(=O)N2CCOCC2)sc(NC(=O)c2ccc3c(c2)OCO3)c1C#N | 45* | -1 | 6 | -5 | -2 | -5
COc1ccc(-c2cc3nc(CCl)[nH]c(=O)c3s2)cc1 | 19 | 5 | -17 | 10 | 160* | 99
Cc1ccc(S(=O)(=O)N/N=C\c2ccc3c(c2)OCO3)cc1 | 17 | 0 | 0 | 0 | 1 | 4
CCCN(Cc1ccc(C)cc1)C(=O)c1ccc(CNS(=O)(=O)c2ccc(C(C)=O)cc2)cc1 | 8 | 2 | -12 | x | 8 | 3
COc1ccc2oc(C(=O)Nc3nc4ccccc4[nH]3)c(C)c2c1 | 44* | 2 | -12 | -2 | 3 | x
O=C1CCCC2=C1C(c1ccncc1)n1c(nc3ccccc31)N2 (stereo unspecified) | 14 | -2 | -3 | -2 | + | 4
COc1ccc(S(=O)(=O)Nc2ccccc2)cc1 | -1 | 3 | 2 | 2 | 0 | -3
Cc1cc(N/N=C/c2ccc(O)cc2)nc(NS(=O)(=O)c2ccccc2)n1 | 74* | 2 | 2 | -3 | -1 | 4
Cc1ccc(C)c(OCc2ccc(C(=O)Nc3ccc([N+](=O)[O-])cn3)o2)c1 | 4 | -2 | -4 | x | -5 | 3
Nc1nc2nc(-c3ccc(Cl)cc3)cc(C(F)(F)F)n2n1 | 1 | 0 | -3 | -35 | + | -4
CCOCCCn1c(=NC(=O)c2ccc(OC)c(OC)c2)c(C#N)cc2c(=O)n3cccc(C)c3nc21 | x | 1 | 9 | -17 | x | -3
CCN1CCN(Cc2c(O)c(Cl)cc3c(C)cc(=O)oc23)CC1 | 8 | 7 | -3 | -94 | + | -4
O=c1c2ccccc2sc2ccccc12 | -5 | x | x | x | 23 | x
O=C(CSc1ccc(Cl)cc1)NNC(=O)c1ccncc1 | 7 | x | x | x | 0 | x
CCN(CC)CCNC(=O)c1cc2cc3ccc(OC)cc3nc2o1 | 27 | -3 | 0 | -4 | + | -1
O=C(Nc1nc(-c2ccc(S(=O)(=O)N3CCOCC3)cc2)cs1)c1ccccc1 | 12 | 0 | -47 | -3 | 0 | 12
Cc1cccc(NC(=S)NC(=O)/C=C/c2ccco2)c1 | 6 | 2 | 5 | 7 | 5 | -1
CCOc1ccc(-n2c(O)c(C=Nc3ccc(N4CCOCC4)cc3)c(=O)[nH]c2=O)cc1 | 32* | 5 | 4 | -19 | -1 | 3
COc1ccc(-c2cc(C(=O)N3CCCCCC3)c3ccccc3n2)cc1OC | 12 | x | x | x | 3 | x
CC1(C(=O)NS(=O)(=O)c2ccccc2)CCN1C(=O)CC1CCCC1 (stereo unspecified) | 4 | x | x | x | -1 | x
O=C(NCc1ccccc1Cl)c1csc([C@@H]2C[C@H](O)[C@@H](CO)O2)n1 | -4 | x | x | x | -1 | x
CC(=O)N(Cc1c(C)nn(-c2ccccc2)c1Cl)c1ccc(Cl)cc1 | 10 | -1 | -5 | 6 | -1 | 12
CCOC(=O)C(NC(=O)c1ccccc1)=C1C=C(C)OC(C)=C1 | 42* | -1 | 4 | -2 | -3 | 42
Cc1ncc([N+](=O)[O-])n1CC(C)O (stereo unspecified) | 17 | x | -2 | 1 | -3 | -2
SMILES | GDH-TPI inh | Mtb UGM inh | Rv3671c protease | RecA splice inh | FBA Mtb inh | Mtb bLac sens
Cc1ccc(/C=N/NC(=O)c2ccc(Br)o2)s1 | 31* | -8 | -2 | 2 | -4 | -4
Clc1ccc(-c2cn3cccnc3n2)cc1 | 12 | 0 | 2 | 1 | + | -12
COc1ccc(/C=C2\SC(=O)N(CCC(=O)N3CCN(C)CC3)C2=O)cc1 | 41* | -1 | -5 | 2 | -1 | 6
Nc1ccc(-c2cn3cccnc3n2)cc1 | 38* | x | x | -2 | 8 | x
CC(/C=C/c1ccccc1)=N/O | 6 | 1 | 0 | 0 | 1 | 59
COc1cccc(C(c2c(N)[nH]c(=S)[nH]c2=O)c2c(N)[nH]c(=S)[nH]c2=O)c1 | -17 | -4 | 7 | -2 | 0 | -10
O=C(CSC1=NCCS1)Nc1ccc(S(=O)(=O)N2CCCCCC2)cc1 | 5 | -2 | -9 | 33* | 2 | 10
COc1ccccc1-n1c(SCC(=O)NC2CC2)nc2ccccc2c1=O | 4 | 0 | -6 | x | 3 | 3
CC1Oc2ccccc2C=C1/C=N/Nc1ccc(C(=O)O)cc1 (stereo unspecified) | 34* | 5 | 16 | -14 | 3 | 5
COc1cc(C)ccc1OCCOc1ccccc1Cl | -5 | 0 | -3 | 1 | 118* | 62
O=C(O)c1ccc(Nc2nc(-c3cccnc3)cs2)cc1O | 43* | -3 | -6 | 0 | -2 | 90
CCOC(=O)Cc1c(C)nc2cc(-c3ccc(Cl)cc3)[nH]n2c1=O | 5 | -2 | -4 | -3 | 1 | 7
COCc1cc(C)n(CC(=O)Nc2cccc(C)c2)c(=O)c1C#N | 20 | 1 | -2 | 1 | 4 | 3
C[C@H](NC(=O)c1ccc(Cl)cc1)C(=O)NNC(=O)c1cccs1 | -4 | -2 | 4 | x | 0 | -8
Cc1ccc(S(=O)(=O)Nc2nc3ccccc3nc2NCc2ccco2)cc1 | 32* | 4 | 7 | -6 | 22 | 2
Cc1c(C(=O)NNC(=S)Nc2ccc(S(N)(=O)=O)cc2)oc2ccccc12 | 31 | 3 | -7 | -3 | 2 | 0
O=c1cc(-c2ccccc2)oc2ccc(Cl)cc12 | 0 | x | x | x | 2 | x
CCN(CC)c1ccc(C=Nc2ccc(C)cc2C)c(O)c1 | 28 | -2 | 10 | -1 | -2 | 31
CC1(C)CC(=O)C2=C(C1)Nc1[nH]n(-c3ccccc3)c(=O)c1C2c1ccc2c(c1)OCO2 (stereo unspecified) | 24 | x | x | 69* | -1 | x
Cc1ccc(NC(=O)c2cc(NC(=O)/C=C\C(=O)O)ccc2N2CCCCC2)cc1 | 16 | -1 | 0 | 48* | 1 | -2
COc1ccc(/C=N/NC(=O)c2c(C)nc3ccc(Cl)cn23)cc1OC | 26 | 0 | -4 | 0 | -2 | 1
CN(C)c1ccc(/C=N/NC(N)=S)cc1[N+](=O)[O-] | 43* | 3 | 6 | -4 | -3 | x
NC(N)=NS(=O)(=O)c1ccc(NC(=S)NC(=O)/C=C/c2ccco2)cc1 | 57* | x | -11 | -1 | -5 | 4
CCOc1cc(C(=S)N2CCOCC2)ccc1OC(=O)/C=C/c1ccc(OC)c(OC)c1 | 37* | -2 | -6 | 1 | 1 | x
O=C(CN1C(=O)S/C(=C\C=C\c2ccccc2)C1=O)Nc1ccc(O)cc1 | 33* | -1 | -118 | 4 | 0 | -3
